Screening data as filed in PubChem.
Compounds with a hit are over-represented: about 19% of the library has one in this group of screens.
TDP1 cell noCPT = qHTS for Inhibitors of human tyrosyl-DNA phosphodiesterase 1 (TDP1): qHTS in cells in absence of CPT; Potency, µM (doses to about 46.2 µM), for inactives: at the top dose activity change, negative = growth inhibition, hits mostly inhibitors; DT40 Tdp1-/- hTDP1 cells, no CPT, ATP luminescence, 48 h; AID 686978, 2013; 15% of 420,000 active; note: nearly all actives have a fitted effect of over 55% in size
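Camptothecin absent (DMSO only). Human TDP1-complemented DT40 knockout cells, 400 cells/well, 37 °C for minimum 48 hr; ATP measured via CellTiter-Glo, 30 min dark incubation, luminescence.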
HT1080 IDH1KD tx = kills HT-1080 cells with IDH1 knockdown; HT-1080 IDH1 knockdown viability, ATP luminescence, 48 h; Potency, µM (highest dose often 46.1 µM), without a hit: top-dose activity, negative = toxicity, hits mostly cytotoxic; 2% of 360,000 active;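 note: 0% = DMSO wells and -100% = cell-free medium wells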
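% activity derives from luminescence (CellTiter-Glo), normalised to DMSO and no-cell wells. HT-1080-IDH1KD cells, 750/well, had 48 h compound exposure at 37 °C.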
DT40 TDP1 CPT = DT40-hTDP1 cell growth loss with CPT; chicken DT40 Tdp1-/-;hTDP1 cells + 20 nM CPT, ATP luminescence, 48 h; Potency, µM (series often up to 46.2 µM), for the others: at the top dose activity change, negative = growth inhibition, actives largely listed as inhibitors; 12% of 420,000 active; AID 686979; note: nearly all actives have a fitted effect of over 55% in size
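Cell growth measured by CellTiter-Glo luminescence after a minimum 48 h, 37 C compound exposure with 20 nM CPT in Tdp1-knockout DT40 cells stably expressing hTDP1, seeded 400/well; qHTS titration format.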
HT1080NT lethal = kills 2HG-producing HT-1080-NT fibrosarcoma cells; HT-1080-NT fibrosarcoma viability, CellTiter-Glo ATP luminescence, 48 h; Potency, µM (titrated, usually from 46.1 µM), for inactives: at the top dose activity, negative = less viability, most hits filed as cytotoxic; 1.6% of 360,000 active;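 note: NT is the 2HG producing partner of a matched IDH1 knockdown line; 0% = DMSO-treated cells and -100% = media-only wells without cells; nearly all actives have a fitted effect of over 55% in size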
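Read-out is CellTiter-Glo luminescence after 10 minutes at room temperature, following 48 hours' compound treatment of HT-1080-NT cells (750 cells/well, RPMI, 5% FBS, 37 degrees C).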
KB-V1 cytotox = kills drug-selected multidrug resistant KB-V1 cells. KB-V1 MDR cells viability, CellTiter-Glo, 72 h. Potency, µM (series often up to 46.1 µM), usual class: cytotoxic. 3.4% of 400,000 active. AID 1347076; note: nearly all actives have a fitted effect of over 60% in size
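Drug-selected KB-V1 cells, grown in DMEM lacking phenol red with 10% FBS, receive compound titrations; after three days at 37 degrees C, surviving cell ATP is quantified by CellTiter-Glo luminescence and responses normalized and curve-fitted.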
KB-3-1 cytotox = kills parental KB-3-1 adenocarcinoma cells; AID 1347075; Potency, µM (highest dose often 46.1 µM), actives largely listed as cytotoxic; KB-3-1 viability, CellTiter-Glo ATP luminescence, 72 h; 1.4% of 400,000 active; note: nearly all actives have a fitted effect of over 60% in size
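Parental KB-3-1 viability, qHTS format: 72 h compound exposure, 37 °C; CellTiter-Glo; media-only wells and DMSO plates as controls; concentration-effect fits on corrected data.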
Starred values were filed as active, the others as inactive; i = inactive; ? = inconclusive; · = no result given; [ ] = remark or other dose. Calls come from the whole dose curve; as a rule, active = well fitted curve in the direction sought with a large enough effect; inconclusive = small, poorly fitted or top-dose-only effect, or another doubt; inactive = no such curve, though single readings can be large; an effect the other way counts as inactive or inconclusive. Unless noted, % is set by controls: 0 for no effect and ±100 for the full control effect; potency is the fitted concentration of half-maximal effect.

SMILES	TDP1 cell noCPT	HT1080 IDH1KD tx	DT40 TDP1 CPT	HT1080NT lethal	KB-V1 cytotox	KB-3-1 cytotox
O=C(Cn1nnc(-c2ccccc2)c1COc1ccc2ccccc2c1)NCC1CC1	?	-5%	18µM*	-9%	i	i
Cc1ccc(-c2csc(NC(=O)CSc3nc4ccccc4c(=O)n3CCCN(C)C)n2)cc1	15µM*	23µM*	10µM*	?	?	?
Cn1c(-[n+]2c(-c3ccccc3)cc(-c3ccccc3)cc2-c2ccccc2)nc2c([N+](=O)[O-])cccc21	18µM*	?	9.2µM*	?	?	?
CC(C)(CNC(=O)C1c2ccccc2-c2ccccc21)N1CCOCC1	2%	-5%	9%	-8%	i	i
CCC(C)NC(=O)c1c2c(nc3ccccc13)C(=O)N(C1CCCCC1)C2 (centres undefined)	-24%	·	-13%	·	i	i
Cc1ccccc1C(=O)N1CCC(N2CCN(Cc3ccc(F)cc3)C(=O)C2=O)CC1	5%	·	2%	·	i	i
COc1ccc(Cc2nc3ccccc3n2CC(=O)N/N=C/c2ccc(C)cc2O)cc1OC	0.65µM*	-18%	2.1µM*	-8%	i	i
CC(=O)N/C(=C\c1ccc(Br)s1)C(=O)O	7%	4%	-4%	9%	i	i
COc1ccc(NS(=O)(=O)c2cc(OC)ccc2OC)cc1	?	-3%	-20%	7%	i	i
Cc1ccc(NC(=O)CN2CCN(CCN=CC3=C(O)CC(c4ccc(C)cc4)CC3=O)CC2)cc1 (centres undefined)	-13%	-4%	-2%	-3%	i	i
O=C(NNC(=O)c1csc(-c2cnccc2C(F)(F)F)n1)c1ccc(C(F)(F)F)cc1	16µM*	-21%	?	-19%	?	i
COc1cc(C(C[N+](=O)[O-])c2c(C)[nH]c3ccccc23)ccc1O (centres undefined)	-18%	-11%	-1%	1%	?	?
CC1(C(=O)N2CCCCC2)CCN1C(=O)c1ccccc1CCc1ccccc1 (centres undefined)	15µM*	6%	?	8%	i	i
Cc1ccc(NC(=O)C2CCCN(S(=O)(=O)c3cccc4cccnc34)C2)cc1 (centres undefined)	21µM*	0%	?	0%	i	i
COC(=O)c1sc2ccccc2c1-n1cccc1C(=O)C(=O)Nc1ccc(C)cc1	?	-6%[9.24 µM]	?	-6%	9.2µM*	?
CCc1cnc2c(c1SCC(=O)Nc1ccc(C)cc1C)c(=O)n(C)c(=O)n2C	5%	·	-9%	·	i	i
CC(=O)N1CCOc2cc(S(=O)(=O)NCc3ccccc3Cl)c(Cl)cc21	-25%	·	?	·	i	i
COc1ccc(OC2(C)CCN(Cc3ccccc3OC(F)F)C2)cc1 (centres undefined)	?	0%	?	-8%	i	i
CCOC(=O)C1(CCc2ccccc2)CCN(C(=O)c2cc(C)nc(C)n2)CC1	?	5%	0%	12%	i	i
COc1ccccc1N(CC(=O)NC1CCCC1)S(=O)(=O)c1cccc(C(F)(F)F)c1	-8%	1%	?	7%	i	i
CC(NC(=O)CSc1nc2sc3c(c2c(=O)n1-c1ccccc1)CCCC3)c1ccccc1 (centres undefined)	?	13%	6.5µM*	1%	?	i
COc1ccc(C2Nc3ccccc3C(=O)N2c2cccc3ccccc23)cc1COc1c(C)cccc1C (centres undefined)	2.8µM*	·	3.2µM*	·	i	13µM*
COc1ccccc1C(=O)NCCN1CCC(n2c(=O)[nH]c3ccccc32)CC1	?	26%	?	7%	?	i
C[C@@]12CCC[C@@](C)(C(=O)O)C1CC[C@@]13C[C@@H](NCc4ccccc4)[C@@](C)(CCC12)C3 (some centres undefined)	21µM*	11%	?	8%	i	i
CC(=O)Nc1cccc(NC(=O)CSc2nc(C3CC3)nc3ccccc23)c1	7.3µM*	?	4.1µM*	?	i	i
